Compounds without any hit were thinned out: in the full panel of roughly 83,000, 20% have a hit.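 48-hour exposure, single concentration, 96-well plates; percent growth endpoint where 0 means no net growth. Active: below 10.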 A number with no mark means an inactive call. The source made the active and inactive calls.
What follows are compounds tested on TK-10 renal (assay: NCI-60 one-dose screen, 48 h (100 = growth as untreated, 0 = no growth, -100 = all killed)). Conditions: 10 µM unless noted.
Work on `CC(C)OC1=C(Cl)C(=O)c2ccccc2C1=O` yielded a growth of 110%. For `CS(=O)(=O)Nc1cccc(C(=O)NCc2ccc(N3CCOCC3)cc2)c1`, the growth was 93.3%. Work on `COc1ccc(S(=O)(=O)ON=C2C=C(C)C(=O)C(C)=C2)cc1` yielded a growth of 109%. `CCOC(=O)c1c(Cl)c2c(n1Cc1cc(OC)cc(OC)c1)-c1oncc1CCC2` was tested, and the growth was 55.1%. `NC(=S)N/N=C1\c2ccccc2-c2c(F)c(F)c(F)c(F)c21` was tested, and the growth was 116%. `COCCOC1=C(Cl)C(=O)c2ccccc2C1=O` gave a growth of 97.9%. In the case of `O=C1C(OCCOc2ccccc2)=C(OCCOc2ccccc2)C(=O)c2ccccc21`, the growth is reported as 116%. Work on `N#Cc1c(O)c2c(c(O)c1C#N)C(=O)c1ccccc1C2=O` yielded a growth of 87.5%. In the case of `COc1cc(/C=C/C(=O)CC(=O)/C=C/c2cc(Br)c(OC)c(OC)c2)cc(Br)c1OC`, the growth is reported as 109%. Compound `Nc1nc2c(s1)CCc1c-2c(Br)n(Cc2ccccc2)c1Br` has a growth of 88.1%. `O=c1onc(-c2ccccc2)c2ccccc12` showed a growth of 114%. `CCCCCn1c(=N)n(CC(O)COc2cccc(C)c2)c2ccccc21` (stereo not given) showed a growth of 21.4%. Compound `CCC(C)Oc1cc(/C=N/NC(=O)c2cnn3c2NC(c2ccccc2)C3)ccc1OC` (stereo not given) has a growth of 70.7%. For `COc1cccc(OC)c1OC(=O)c1ccccc1`, the growth was 114%. `C=C[C@H]1C[C@@H]2C[C@@H]3[C@H]4C/C=C\C(=O)NCCCC5NC(=O)C(=C(O)/C=C/[C@@H]4CC(=O)[C@H]3[C@@H]2[C@H]1C)C5=O` (stereo not given in full) was tested, and the growth was -94.5% (active).

Source: PubChem BioAssay (NCI)
